Screening results (PubChem)
Cardio protect: myocardial damage modulation in H9c2 cells; H9c2 cardiomyocytes, H2O2 injury protection, ATPLite, 2 h; protection from H2O2 cell death, % at 20 µM; hit rate 0.63% among 360,000; AID 588492;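 active = compounds giving at least 50% protection of heart cells from peroxide-induced death in the single-dose screen, raw or plate-pattern-corrected value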;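 also: 0% = DMSO wells with peroxide and 100% = DMSO wells without peroxide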
ALR inh: inhibitors of human sulfhydryl oxidase ALR; P55789; AID 485317; purified ALR, DTT oxidation, H2O2 HRP-luminol luminescence; inhibition, % (concentration not given with the values); hit rate 3.8% among 290,000;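 active = mean replicate inhibition above about 79%, with every replicate also reaching it, limit read from the data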
Target sequence (P55789 whole entry, looked up): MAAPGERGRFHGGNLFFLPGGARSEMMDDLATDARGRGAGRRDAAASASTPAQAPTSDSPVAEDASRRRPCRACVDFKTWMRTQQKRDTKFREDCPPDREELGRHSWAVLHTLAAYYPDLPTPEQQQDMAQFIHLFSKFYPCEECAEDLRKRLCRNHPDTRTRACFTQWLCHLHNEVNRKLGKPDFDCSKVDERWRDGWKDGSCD
M18AAP inhibitor: PfM18AAP enzyme inhibition; recombinant PfM18AAP, H-Glu-NHMec fluorogenic cleavage; hit rate 1.2% among 290,000; AID 1822; inhibition, % at 7.35 µM;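 active = inhibition above the campaign mean inhibition over all tested compounds plus 3 SD, cut at about 28% in these data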;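 also: 0% = plate median of test compound wells and 100% = 2 mM ZnCl2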
PHOSPHO1 block: PHOSPHO1 (human) inhibition; Q8TCT1; inhibition, % at 13.3 µM; hit rate 1.1% among 290,000; recombinant PHOSPHO1, absorbance phosphatase assay; in the data active = inhibition above about 60%
Target sequence (Q8TCT1 whole entry, looked up): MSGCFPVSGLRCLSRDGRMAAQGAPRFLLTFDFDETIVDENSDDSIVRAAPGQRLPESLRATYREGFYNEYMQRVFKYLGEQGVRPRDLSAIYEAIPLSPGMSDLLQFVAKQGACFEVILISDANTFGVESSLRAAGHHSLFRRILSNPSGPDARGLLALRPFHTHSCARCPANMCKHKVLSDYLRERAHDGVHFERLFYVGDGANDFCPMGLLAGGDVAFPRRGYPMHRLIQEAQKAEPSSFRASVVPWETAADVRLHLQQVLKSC
PfGluPho inh: PfG6PD (Plasmodium falciparum) enzyme inhibition; PfGluPho enzyme, NADPH resazurin-diaphorase fluorescence; inhibition, % at 20 µM; hit rate 0.78% among 350,000;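 active = inhibition reaching at least a set limit at 20 µM in the primary screen, cut at about 59% in these data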;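 also: 0% = DMSO wells with substrate and 100% = DMSO wells lacking glucose-6-phosphate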
PfG6PD confirm: confirmation of Plasmodium falciparum G6PD inhibitors. shares compounds with PfGluPho inh. recombinant PfGluPho, NADPH-diaphorase-resazurin fluorescence. inhibition, % at 20 µM. hit rate 34% among 2,400. AID 504753;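 active = inhibition of at least 50% at 20 µM in any single replicate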;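 also: 0% = DMSO with substrate and 100% = DMSO lacking glucose-6-phosphate substrate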
Diaph ctr 10uM: diaphorase inhibition or oxidation at 10 uM NADPH | shares compounds with PfGluPho inh | diaphorase-coupled resazurin reduction, fluorescence, NADPH 10 uM | inhibition, % at 20 µM | hit rate 39% among 820 | AID 504862;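 active = average inhibition reaching 50% or more with the compound at 20 µM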;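 also: resorufin red fluorescence formed as diaphorase reduces resazurin using NADPH; 0% = DMSO with enzyme and 100% = DMSO without enzyme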
Diaphorase 30uM: diaphorase inhibition or oxidation at 30 uM NADPH; inhibition, % at 20 µM; Diaphorase/resazurin coupled assay, resorufin fluorescence; hit rate 29% among 820; shares compounds with PfGluPho inh;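 active = inhibition averaging 50% or more, tested at 20 µM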;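 also: 0% = DMSO with enzyme and 100% = DMSO wells lacking diaphorase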
* marks the source's active call; other numbers are inactive results; ? = inconclusive; nt = not tested or not shown. Hits are enriched below; roughly 5.6% of the tested compounds scored in any of these assays.

SMILES | Cardio protect | ALR inh | M18AAP inhibitor | PHOSPHO1 block | PfGluPho inh | PfG6PD confirm | others
COc1ccc(-c2cn3nc(SCC(=O)NC4CCCCC4)ccc3n2)cc1 | -11 | -4 | -2 | 17 | 0 | nt
COc1ccc(NC2CCCN(Cc3cccc4cnccc34)C2)cc1OC (stereo not given) | -5 | 95* | 14 | nt | 65* | 58* | Diaph ctr 10uM=10;Diaphorase 30uM=2
CN(O)/C=c1/ccc2c(n1)C(=O)C=CC=2 | -2 | -18 | 5 | -17 | 68* | 58* | Diaph ctr 10uM=-18;Diaphorase 30uM=-12
COc1ccc2c(c1)c(C(=O)N/N=C/c1cccc(Br)c1)c(C)n2C | -3 | 3 | -3 | 56 | 115* | 87* | Diaph ctr 10uM=88*;Diaphorase 30uM=65*
CC(C)S(=O)(=O)c1csc(NC(=O)Nc2cc(Cl)ccc2Cl)c1Cl | -14 | -5 | -6 | 46 | 86* | 4
O=C(Nc1nnc(S(=O)(=O)N2CCOCC2)s1)c1ccccc1 | 2 | 99* | 4 | -19 | 63* | 31
CN(CC(=O)Nc1ccccc1Br)C(=O)c1ccccc1OCc1ccc(Cl)cc1 | 20 | nt | nt | nt | 59* | 30
CCOC(=O)C1CCCN(C(=O)c2cccc(C(F)(F)F)c2)CC1 (stereo not given) | -2 | nt | nt | nt | nt | nt
COc1ccc(CNC(=O)CN(c2cc(C)cc(C)c2)S(=O)(=O)c2c(C)noc2C)cc1 | -2 | ? | 2 | 9 | 17 | nt
O=C(Nc1ccccc1C(=O)O)c1ccc2ccccc2n1 | -10 | nt | 1 | 37 | 74* | 70* | Diaph ctr 10uM=59*;Diaphorase 30uM=68*
Cc1ccccc1-c1nc(C(=O)NCC2CCCO2)cc2c1[nH]c1ccccc12 (stereo not given) | 1 | -2 | -9 | 3 | 60* | 5
CCc1ccc(C2CC(=O)N3CN(c4ccccc4)CSC3=C2C#N)cc1 (stereo not given) | 3 | nt | 24 | 86* | 78* | 9
O=C(Nc1ccccc1)Nc1sccc1-c1nc2ccccc2s1 | 1 | 1 | -2 | -7 | 84* | 3
COC1(OC)C=CC(=O)C=C1NC(=O)c1ccccc1OC(C)=O | -3 | -2 | nt | nt | 63* | 64* | Diaph ctr 10uM=4;Diaphorase 30uM=-5
COCCNC(=O)C(=O)c1c(-c2ccccc2)[nH]c2ccccc12 | 7 | 7 | -4 | -1 | 9 | nt
O=C(O)COn1c(-c2ccc(Cl)cc2)nc2ccc(Cl)cc21 | -5 | 26 | 3 | 25 | 60* | 36
O=c1c2ccccc2nc2n1CCCCC2 | 20 | 4 | 0 | 6 | 4 | nt
Cc1c(N=C2C=C(Br)C(=O)C(Br)=C2)c(=O)n(-c2ccccc2)n1C | -2 | nt | 22 | -47 | 98* | 103* | Diaph ctr 10uM=38;Diaphorase 30uM=11
Cn1c(-c2ccc(Cl)nc2)nc2cc(Cl)ccc21 | 4 | nt | -5 | -7 | 49 | 22
Cc1ccc(N(CC(=O)N/N=C/c2cccc(Br)c2)S(C)(=O)=O)cc1 | -3 | nt | 0 | 12 | 115* | 86* | Diaph ctr 10uM=79*;Diaphorase 30uM=71*
COC(=O)c1cc(CSc2nc3ccc(C)cc3[nH]2)oc1C | -28 | 34 | -15 | 12 | 61* | 17
N#CC1=C(N)NC(SCC(=O)O)=C(C#N)C12CCCC2 | 11 | 7 | 3 | 2 | -8 | nt
Clc1ccc(CSc2nnc(-c3ccccn3)n2Cc2cccs2)cc1Cl | -18 | nt | nt | nt | nt | nt
O=C(COc1ccccc1[N+](=O)[O-])Nc1ccc2c(c1)CCC2 | -2 | nt | nt | nt | 10 | nt
Cc1ccc(S(=O)(=O)CCC(=O)OCC(=O)NC2CCS(=O)(=O)C2)cc1 (stereo not given) | 4 | 0 | nt | nt | -14 | nt
SMILES | Cardio protect | ALR inh | M18AAP inhibitor | PHOSPHO1 block | PfGluPho inh | PfG6PD confirm | others
CCOC(=O)c1nn(-c2ccccc2C)c(=O)c2c(N)scc12 | 14 | -410 | 0 | -78 | 47 | nt
O=S(=O)(Nc1ccccc1F)c1cccc(NC(=S)NCCN2CCOCC2)c1 | -4 | 37 | nt | nt | 96* | 77* | Diaph ctr 10uM=-1;Diaphorase 30uM=-10
CCNC(=O)C1(C)CCN(Cc2csc(-c3ccccc3)n2)C1 (stereo not given) | 0 | nt | nt | nt | nt | nt
Oc1ccc(C23CC4CC(CC(C4)C2)C3)cc1O | 2 | 99* | 90* | 26 | 83* | 71* | Diaph ctr 10uM=-8;Diaphorase 30uM=-2
CCOC(=O)CSc1nnc(NC(=O)c2cccc([N+](=O)[O-])c2)s1 | -7 | 8 | 0 | 13 | 80* | 58* | Diaph ctr 10uM=51*;Diaphorase 30uM=39
Cc1ccc(Nc2cc(C)nc(-c3ccccc3)n2)cc1 | -14 | 0 | 0 | 31 | 65* | -4
Cc1nc2c(o1)C(=O)c1ccccc1C2=Nc1ccccc1 | -18 | nt | nt | nt | 104* | 50* | Diaph ctr 10uM=53*;Diaphorase 30uM=48
CCN(C(=O)COC(=O)C1CCN(S(=O)(=O)c2cccs2)CC1)c1ccccc1 | 6 | -19 | 7 | -29 | 16 | nt
CC(=O)OCCNc1cc(N2CCN(C)CC2)c2noc3c2c1C(=O)c1ccccc1-3 | 9 | nt | 2 | -5 | 85* | -26
COC(=O)c1c(NC(=O)c2ccc(N(C)S(=O)(=O)c3ccc(C)cc3)cc2)sc2c1CCCC2 | -2 | -28 | -14 | -5 | -8 | nt
O=c1c2cc(C(F)(F)F)ccc2sn1-c1ccccc1 | -33 | nt | nt | nt | 128* | 94* | Diaph ctr 10uM=-3;Diaphorase 30uM=5
O=C(CSc1ncccn1)Nc1ccc(Cl)c(S(=O)(=O)N2CCOCC2)c1 | 2 | -2 | nt | nt | -7 | nt
COc1cccc(-c2cnc3c(NC(C)=O)cc(-c4ccc(C(=O)N5CCOCC5)cc4)cn23)c1 | 20 | nt | nt | nt | nt | nt
Cc1ccc(-c2csc(NC(=O)c3ccc(Br)cc3)c2C(=O)O)cc1 | -8 | -2 | 1 | 6 | 117* | 53* | Diaph ctr 10uM=40;Diaphorase 30uM=35
O=C(C(=Cc1ccc(F)cc1)C(=O)c1ccccc1)c1ccccc1 | -6 | nt | nt | nt | nt | nt
Cc1nc(C)c(C(=O)NNS(=O)(=O)c2ccccc2)s1 | -2 | 25 | 10 | -9 | 8 | nt
Cc1ccc(S(=O)(=O)N(C)C)cc1[N+](=O)[O-] | -1 | 0 | -7 | 25 | 2 | nt
CC1(C)Cc2c(sc(NC(=O)c3ccccc3)c2C(=O)O)CO1 | -8 | 24 | 0 | 19 | 88* | 41
O=C(NNc1ccccc1)c1ccccc1 | 3 | nt | nt | nt | 4 | nt
O=C(O)c1ccc(C(=O)O)c(C(=O)c2ccc(NC(=O)c3ccccc3)cc2)c1 | 1 | -2 | 1 | -25 | -25 | nt
O=C1C=CC(=Nc2ccc3c(c2)Cc2cc(F)ccc2-3)O1 | -3 | nt | nt | nt | 61* | 4
O=C(O)CCNc1cc(N2CCN(C(=O)c3ccco3)CC2)c2noc3c2c1C(=O)c1ccccc1-3 | 4 | 57 | 35* | 27 | 80* | 24
COc1ccc(-n2c(NN)nc3sc4c(c3c2=O)CCCC4)cc1 | 8 | 11 | 23 | -22 | 92* | 29
CCc1cc(-c2n[nH]c(C)c2-c2nc3ccccc3n2C)c(O)cc1O | 4 | 1 | 2 | 48 | 61* | 49* | Diaph ctr 10uM=28;Diaphorase 30uM=26
COCCSc1nnc(NC(=O)c2ccc3c(c2)OCO3)s1 | -4 | 2 | -7 | 8 | 71* | 34
CN(C)S(=O)(=O)c1cccc(C(=O)Nc2cc(S(=O)(=O)N3CCOCC3)ccc2N2CCCC2)c1 | 5 | nt | nt | nt | 66* | 34
